# According to publication PMC8384837, “Expanding the binding specificity for RNA recognition by a PUF domain”:
# Positions count from the first letter of the chain named.
# Legend:
# Assay in all cases: yeast three-hybrid, YBZ-1, SC-Leu-His + 0.5 mM 3-AT, 4 days
# Settings in all cases: tags: N-Gal4 AD-HA kept; label: inside an RPR1-promoter hybrid RNA with tandem MS2 sites; ssRNA
# PUM1 PUF domain R5-AAR = PUM1 PUF domain R5-AAR (Homo sapiens, UniProt Q14671 828-1176, C1007A;R1008A;Q1011R)
# How it was run: (§1)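 A centromeric plasmid in strain YBZ-1 co-expressed Pumilio-1 PUF domain libraries, randomized at the three base-contacting residues of each repeat, with matching RNA elements; the strain carries a LexA–MS2 coat fusion and a HIS3 reporter. After four days on SC-Leu (input) or SC-Leu-His + 0.5 mM 3-AT (selection), the repeat regions were PCR-amplified and Illumina-sequenced. The interaction score is the log change in variant frequency from input to selection, using log2 and a pseudocount of 1 where absent.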
# PUM1 PUF domain R6-KWC = molecular target: T1, PUM1 PUF domain R6-KWC (Homo sapiens, UniProt Q14671 828-1176, N1043K;Y1044W;Q1047C)
# T1 sequence: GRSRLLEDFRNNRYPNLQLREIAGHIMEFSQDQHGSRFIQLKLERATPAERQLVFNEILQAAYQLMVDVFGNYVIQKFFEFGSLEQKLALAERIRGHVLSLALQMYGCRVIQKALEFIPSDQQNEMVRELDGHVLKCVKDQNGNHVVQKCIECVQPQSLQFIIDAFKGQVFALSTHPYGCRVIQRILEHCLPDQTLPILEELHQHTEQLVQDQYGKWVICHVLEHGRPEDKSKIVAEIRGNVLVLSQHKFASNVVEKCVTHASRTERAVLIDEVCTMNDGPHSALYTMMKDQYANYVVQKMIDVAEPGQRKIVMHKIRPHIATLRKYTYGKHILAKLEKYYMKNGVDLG
# How it was run: as §1
# PUM1 PUF domain R6-RWL = molecular target: T2, PUM1 PUF domain R6-RWL (Homo sapiens, UniProt Q14671 828-1176, N1043R;Y1044W;Q1047L)
# T2 sequence: T1 sequence with K216R, C220L
# How it was run: as §1
# PUM1 PUF domain R6-CWL = molecular target: T3, PUM1 PUF domain R6-CWL (Homo sapiens, UniProt Q14671 828-1176, N1043C;Y1044W;Q1047L)
# T3 sequence: T1 sequence with K216C, C220L
# How it was run: as §1
# PUM1 PUF domain R8-HFP = PUM1 PUF domain R8-HFP (Homo sapiens, UniProt Q14671 828-1176, N1122H;Y1123F;Q1126P)
# How it was run: as §1
# PUM1 PUF domain R8-PYC = PUM1 PUF domain R8-PYC (Homo sapiens, UniProt Q14671 828-1176, N1122P;Q1126C)
# How it was run: as §1
# PUM1 PUF domain R4-DFR = PUM1 PUF domain R4-DFR (Homo sapiens, UniProt Q14671 828-1176, N971D;H972F;Q975R)
# How it was run: as §1
# [1] = molecular target: PUM1 PUF domain R1-QFR R2-VFQ R7-NPG (Homo sapiens, UniProt Q14671 828-1176, S863Q;R864F;Q867R;N899V;Y900F;S1079N;N1080P;E1083G)
# How it was run: as §1
# PUM1 PUF domain R1-TKK = PUM1 PUF domain R1-TKK (Homo sapiens, UniProt Q14671 828-1176, S863T;R864K;Q867K)
# How it was run: as §1
# PUM1 PUF domain R3-RPQ = PUM1 PUF domain R3-RPQ (Homo sapiens, UniProt Q14671 828-1176, C935R;R936P)
# How it was run: as §1
sequence,measurement,setting,value
GGCUAGAACUAGUGGAUCCCCCGGCGCCCGGCGGCUCGAGCCCGGGUAAGUGUCAAUAGUCUGCAUGCCGCCGGGCGCCAUGCCUGCAGGUCGACUCUAGAAAACAUG,binding signal,PUM1 PUF domain R5-AAR,4.02 log2 enrichment (interaction score)
GGCUAGAACUAGUGGAUCCCCCGGCGCCCGGCGGCUCGAGCCCGGGUAAGUGUUAAUAGUCUGCAUGCCGCCGGGCGCCAUGCCUGCAGGUCGACUCUAGAAAACAUG,binding signal,PUM1 PUF domain R5-AAR,1.62 log2 enrichment (interaction score)
GGCUAGAACUAGUGGAUCCCCCGGCGCCCGGCGGCUCGAGCCCGGGUAAGUGAAAAUAGUCUGCAUGCCGCCGGGCGCCAUGCCUGCAGGUCGACUCUAGAAAACAUG,binding signal,PUM1 PUF domain R6-KWC,6.72 log2 enrichment (interaction score)
GGCUAGAACUAGUGGAUCCCCCGGCGCCCGGCGGCUCGAGCCCGGGUAAGUGUAAAUAGUCUGCAUGCCGCCGGGCGCCAUGCCUGCAGGUCGACUCUAGAAAACAUG,binding signal,PUM1 PUF domain R6-RWL,5.11 log2 enrichment (interaction score)
same,binding signal,PUM1 PUF domain R6-CWL,3.76 log2 enrichment (interaction score)
GGCUAGAACUAGUGGAUCCCCCGGCGCCCGGCGGCUCGAGCCCGGGUAAGCGUAAAUAGUCUGCAUGCCGCCGGGCGCCAUGCCUGCAGGUCGACUCUAGAAAACAUG,binding signal,PUM1 PUF domain R8-HFP,6.79 log2 enrichment (interaction score)
same,binding signal,PUM1 PUF domain R8-PYC,3.77 log2 enrichment (interaction score)
GGCUAGAACUAGUGGAUCCCCCGGCGCCCGGCGGCUCGAGCCCGGGUAAGUGUACAUAGUCUGCAUGCCGCCGGGCGCCAUGCCUGCAGGUCGACUCUAGAAAACAUG,binding signal,PUM1 PUF domain R4-DFR,5.83 log2 enrichment (interaction score)
GGCUAGAACUAGUGGAUCCCCCGGCGCCCGGCGGCUCGAGCCCGGGUAAGUGUAUAUAGUCUGCAUGCCGCCGGGCGCCAUGCCUGCAGGUCGACUCUAGAAAACAUG,binding signal,PUM1 PUF domain R4-DFR,6.14 log2 enrichment (interaction score)
GGCUAGAACUAGUGGAUCCCCCGGCGCCCGGCGGCUCGAGCCCGGGUAAGUUUAAAACGUCUGCAUGCCGCCGGGCGCCAUGCCUGCAGGUCGACUCUAGAAAACAUG,binding signal,[1],6.82 log2 enrichment (interaction score)
GGCUAGAACUAGUGGAUCCCCCGGCGCCCGGCGGCUCGAGCCCGGGUAAGUGUAAAUCGUCUGCAUGCCGCCGGGCGCCAUGCCUGCAGGUCGACUCUAGAAAACAUG,binding signal,PUM1 PUF domain R1-TKK,3.92 log2 enrichment (interaction score)
GGCUAGAACUAGUGGAUCCCCCGGCGCCCGGCGGCUCGAGCCCGGGUAAGUGUAAUUAGUCUGCAUGCCGCCGGGCGCCAUGCCUGCAGGUCGACUCUAGAAAACAUG,binding signal,PUM1 PUF domain R3-RPQ,3.45 log2 enrichment (interaction score)
